An excerpt weighted towards active compounds, which were near 27% of everything screened.
CYP2C19 activ: cytochrome P450 2C19 (human) activation | 96,000 tested, under 10 active | recombinant CYP2C19, luciferin-H EGE luminescence; active compounds read high; 0 = fully inhibited enzyme, 1 = untreated enzyme | activation factor at 5 µM;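 active = activation factor of at least 2 at 5 µM in the primary screen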;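 note: 0 = wells with 2.5 mM tranylcypromine and 1 = vehicle-only wells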
Target sequence (P33261 whole entry, looked up): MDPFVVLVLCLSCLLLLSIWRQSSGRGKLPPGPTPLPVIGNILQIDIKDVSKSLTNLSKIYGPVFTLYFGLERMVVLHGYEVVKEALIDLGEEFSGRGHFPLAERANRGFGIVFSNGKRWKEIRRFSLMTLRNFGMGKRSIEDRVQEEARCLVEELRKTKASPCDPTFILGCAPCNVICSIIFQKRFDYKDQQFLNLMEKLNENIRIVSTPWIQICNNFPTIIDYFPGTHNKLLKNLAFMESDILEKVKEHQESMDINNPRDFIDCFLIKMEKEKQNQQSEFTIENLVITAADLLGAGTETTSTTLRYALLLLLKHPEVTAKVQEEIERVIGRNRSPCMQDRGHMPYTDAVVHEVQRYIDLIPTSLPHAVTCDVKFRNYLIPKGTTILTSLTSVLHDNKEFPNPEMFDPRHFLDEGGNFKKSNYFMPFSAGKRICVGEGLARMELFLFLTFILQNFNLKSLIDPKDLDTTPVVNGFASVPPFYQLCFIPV
CYP2C19 inh: inhibitors of human CYP2C19. P33261. CYP2C19 Supersomes, luciferin-H EGE luminescence, 30 min. inhibition, % at 5 µM. hit rate 21% among 96,000. AID 778;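 active = CYP2C19 inhibition above a set limit at 5 µM in the primary screen, cut at about 50% in these data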;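 note: plate controls were negative control wells for no effect and 2.5 mM tranylcypromine positive control for full effect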
CYP2C9 activ: activators of human CYP2C9. P11712. recombinant CYP2C9, luciferin-H conversion, luminescence; active compounds read high; factor 1 = untreated enzyme, 0 = blocked. activation factor at 5 µM. hit rate 1.4% among 96,000. AID 1024;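 active = activation factor of 2 or more for CYP2C9 at a 5 µM dose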;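 note: 0 = sulfaphenazole-blocked wells and 1 = vehicle-only wells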
EphB4 ephrin blk: blocks human EphB4 binding to ephrin-B2; EphB4 LBD / TNYL-RAW-Alexa532 peptide, fluorescence polarization; P54760; inhibition, % at 7 µM; AID 720; hit rate 0.15% among 97,000;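 active = inhibition above the screen-wide mean inhibition plus 3 SD, cut at about 15% in these data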;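 note: 0% = DMSO wells and 100% = excess unlabeled TNYL-RAW peptide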
CYP2C9 inhib: blocks human cytochrome P450 2C9 | P11712 | CYP2C9 Supersomes, luciferin-H conversion, luminescence | inhibition, % at 5 µM | hit rate 20% among 96,000 | AID 777;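 active = blocking of liver enzyme CYP2C9 beyond about 50% at 5 µM, limit read from the data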
* = called active by the depositor; / = no result given; ! = a repeat was not active.

SMILES	CYP2C19 activ	CYP2C19 inh	CYP2C9 activ	EphB4 ephrin blk	CYP2C9 inhib
COc1ccccc1C(c1nnnn1C(C)(C)C)N1CCN(C(=O)c2ccco2)CC1 (stereo not drawn)	0.6	37	0.6	-11	37
O=C(c1ccco1)N1CCC(c2nc(-c3ccccc3Cl)no2)CC1	0.5	50	0.4	-5	57*
N#Cc1cc2c(=O)n3ccccc3nc2n(CCCN2CCOCC2)c1=O	0.3	69*	0.6	/	41
CC(=O)Nc1ccc(-c2nnc(SCC(=O)n3c4c(c5ccccc53)CCCC4)n2C)cc1	0.7	34	0.5	1	46
CC(=O)OC(C(=O)n1nc(C)cc1C)c1ccccc1 (stereo not drawn)	1	-1	1.2	-4	-22
COc1ccc(NC(=S)N2CCN(C/C=C/c3ccccc3)CC2)cc1OC	0.9	9	0.9	2	9
CC(C)OCCCNC(=O)c1ccncc1	0.1	89*	0.2	/	75*
C=C(C)c1cccc(C(C)(C)NC(=O)NCC2CCCO2)c1 (stereo not drawn)	1.1	-10	1.2	3	-15
Cc1ccc(S(=O)(=O)N2CCCC2C(=O)Nc2ccc(O)cc2)cc1 (stereo not drawn)	0.9	9	1.5	/	-45
O=S(=O)(c1ccc(Br)s1)N1CCN(Cc2ccc3c(c2)OCO3)CC1	0.1	89*	0	7	97*
COc1ccc(C(=O)Nc2cccc(C(C)=O)c2)c(OC)c1OC	0.4	63*	0.8	-5	15
COc1ccc(-c2nc3scc(-c4ccc(OC)c(OC)c4)c3c(=O)o2)cc1	1.1	-8	0.7	0	31
CCOC(=O)COc1cc(N2C(=O)CSCC2=O)c(Cl)cc1Cl	0.8	16	1	-8	2
Oc1ccccc1C(=S)N1CCCCC1	0.2	78*	0.8	/	18
COc1ccc(C2=CC(c3ccc(F)cc3)n3nnnc3N2)cc1 (stereo not drawn)	0.5	52*	0.1	/	93*
COc1ccc(/C=C/C(=O)c2ccccc2)cc1COc1ccccc1F	0.6	41	0.3	-1	74*
Cc1ccc(-c2ccc(/C=C(\C#N)C(=O)Nc3cc(C)nn3-c3ccccc3)o2)cc1	0.9	10	1	1	-4
CCCCCN=C(C)c1c(O)c2ccccc2oc1=O	0.1	88*	0.2	6	78*
CCOn1c(=O)c(=O)n(OCc2ccccc2)c2ccccc21	0.6	41	1.2	1	-15
COc1cc(C(=O)O)ccc1OCc1c(C)noc1C	1.2	-21	1.1	2	-7
O=C(c1ccccc1)c1ccc(OCC(O)CN2CCN(S(=O)(=O)N3CCCCC3)CC2)cc1 (stereo not drawn)	0.1	85*	0	-1	98*
CCN(CC)S(=O)(=O)c1ccc(NC(=O)C(OC)c2ccccc2)cc1 (stereo not drawn)	0.9	7	0.4	-2	55*
CCn1c(SCC(=O)c2ccc3c(c2)OCCO3)nnc1-c1ccco1	0	96*	0.6	3	39
Cc1noc(C)c1COC(=O)CCc1nc2ccccc2c(=O)[nH]1	0.6	41	0.4	-7	59*
N#CCCSc1nc(N2CCOCC2)c2c(c1C#N)CCCC2	0.1	91*	0	-4	97*
SMILES	CYP2C19 activ	CYP2C19 inh	CYP2C9 activ	EphB4 ephrin blk	CYP2C9 inhib
CS(=O)(=O)Nc1ccc(C(=O)NCc2cccnc2)cc1	1.1	-9	1.2	1	-17
NC(=O)CSc1nnc(-c2ccc(O)cc2)n1Cc1ccco1	/	/	/	-2	/
O=C(CCNS(=O)(=O)c1ccc(Cl)cc1)N1CCC2(O)CCCCC2C1 (stereo not drawn)	1.1	-9	0.8	-5	16
CCN(CC)S(=O)(=O)c1ccc2c(c1)nc(CCC(=O)Nc1ccccc1Cc1ccccc1)n2CC	0.2	77*	0	2	100*
COc1ccccc1N=c1oc2c(OC)cccc2cc1C(=O)NCc1ccco1	0.3	66*	0.4	-6	62*
Cc1onc(-c2c(F)cccc2Cl)c1C(=O)Nc1cccc2nsnc12	0.8	24	0.5	-5	54*
COc1ccc(-c2nc3ccccc3c(=O)o2)cc1OC	1.1	-12	0.9	7	14
CC1CCN(S(=O)(=O)c2ccc(NC(=O)CN3CCCC(C)C3)cc2)CC1 (stereo not drawn)	0.9	14	0.7	1	27
COc1cc(CNCc2ccncc2)cc(Br)c1OCc1ccccc1F	0.1	86*	0.1	-4	91*
COc1ccc(S(=O)(=O)N2CCN(C(=O)NCc3ccccc3)CC2)cc1	1	-3	1.1	0	-6
COc1cc(C(=O)NCCC(=O)NCc2ccc3c(c2)OCO3)cc(OC)c1OC	1.2	-16	1	4	4
Cc1ccc2nc(NC(=O)C3CCCN(S(=O)(=O)c4cccc5nsnc45)C3)sc2c1 (stereo not drawn)	0.5	50	0.5	2	52*
C=CCNC(=S)NNC(=O)COc1cccc(Cl)c1	0.4	60*	0.9	0	10
CCN1CCN(S(=O)(=O)c2cc(OC)ccc2OC)CC1	0.9	13	1.2	0	-18
Cc1ccnc(NC(=O)C2CCN(S(=O)(=O)c3cccc4nsnc34)CC2)c1	0.8	20	0.9	1	14
COc1ccccc1-n1cnnc1SCC(=O)N1CCN(S(=O)(=O)c2ccccc2)CC1	0.4	60*	1	1	3
O=C(CN(C(=O)Cn1nnc(-c2ccccc2F)n1)c1cccc2c1CCCC2)NCc1ccccc1	0.8	23	0	-6	96*
CC(C)Cc1c(O)nc(SCC(=O)Nc2ccc3c(c2)CCC3)[nH]c1=O	/	/	/	10	/
COc1ccc(CCNC(=O)C2CCCN2C(=O)NC2CCCCC2)cc1OC (stereo not drawn)	0.9	6	0.9	-9	6
Cc1nc2c(C)cccn2c1C(=O)c1ccccc1	0.8	19	0.9	-2	6
CC(=O)c1ccc(N2CCN(CCC#N)CC2)c(F)c1	0.9	7	1	4	-2
Cc1ccc(C23OC(=O)C(C)(C)C2OC(=O)C3(C)C)cc1 (stereo not drawn)	0.7	32	0.8	5	20
Cn1c(=O)c2c(nc(SCCN3CCCCC3)n2Cc2ccccc2)n(C)c1=O	1	-4	1	-10	-3
Cc1ccc(/C=C/C(=O)O)cc1S(=O)(=O)NCCO	0.6	42	1.1	4	-13
CCOC(=O)c1sc(N(Cc2ccccc2)C(=O)CSc2ncn[nH]2)nc1C	1	5	0.2	3	79*
SMILES	CYP2C19 activ	CYP2C19 inh	CYP2C9 activ	EphB4 ephrin blk	CYP2C9 inhib
CC(C)=C(C#N)c1nc2ccccc2s1	0.4	56*	1	-3	0
CC1CC1C(=O)OCC(=O)NCc1ccc(Cl)cc1Cl (stereo not drawn)	0	100*	0.7	3	30
O=C(NCc1ccccc1Cl)c1cnn2cccnc12	0.6	41	1.7	-7	-68
Cc1ccc(NC(=O)CCSc2nnnn2-c2ccc3c(c2)OCO3)cc1C	0.3	74*	0.5	-7	49
CN(C(=O)CSC1=Nc2ccccc2C2=NC(c3ccccc3)C(=O)N12)C1CCCCC1 (stereo not drawn)	0.8	16	0.6	-5	41
O=c1c2ccccc2nc(-c2ccccc2)n1CCCn1ccnc1	0.3	72*	0.3	-5	70*
Cc1ccc2nc(SCC(=O)c3ccc4c(c3)OCO4)[nH]c2c1	0.6	41	0.3	-4	69*

Screens deposited in PubChem by several laboratories.
